Test results: PubChem BioAssay (EPA / NIEHS)
Where “and” joins values, the source holds several entries; their conditions need not be identical. Identical values can stand only once. Records with an inconclusive call do not appear. The source holds several records for some structures; these can differ, active in one and inactive in another. Calls of active or inactive are those of the source. The calls were made as follows, unless noted: active = hit-call score of the fitted dose curve at least 0.9, where 1 is the maximum; inconclusive = response in the unintended direction; inactive = score below 0.9.

Legend:
[1] = ATG_TCF_b_cat_CIS: Attagene CIS-FACTORIAL HepG2 Assay for human T-Cell-Factor with beta-catenin (TCF/b-cat) (AID 2282965; active = hit-call score of the fitted dose curve at least 0.9, where 1 is the maximum; inactive = score below 0.9); settings: HepG2 TCF/beta-catenin cis-reporter transcription, actives raise or lower the signal
Summary of the method: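 HepG2, transient MRTU transfection, cis-element-driven reporters (endogenous TFs). 24 h compound exposure. Readout: reporter mRNA by RT-PCR + 6-FAM primer extension, HpaI digest, capillary electrophoresis. Gain/loss fit vs DMSO baseline.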

[2] = ATG_TAL_CIS: Attagene CIS-FACTORIAL HepG2 Assay for human TAL Basal Promoter (AID 2282966; active = hit-call score of the fitted dose curve at least 0.9, where 1 is the maximum; inactive = score below 0.9;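 also: background control endpoint measuring basal TAL promoter reporter mRNA not a specific factor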); settings: HepG2 Attagene cis-factorial TAL promoter reporter; actives raise or lower the signal
Summary of the method: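 Basal-promoter background-control endpoint from a multiplexed HepG2 reporter panel. Cells were exposed 24 h, then reporter mRNA was read by RT-PCR/CE fluorescence and fitted in both directions relative to DMSO.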

[3] = ATG_TGFb_CIS: Attagene CIS-FACTORIAL HepG2 Assay for human Transforming Growth Factor (TGF) (AID 2282967; active = hit-call score of the fitted dose curve at least 0.9, where 1 is the maximum; inactive = score below 0.9); settings: HepG2 Attagene CIS TGFb reporter, mRNA transcription; actives raise or lower the signal
Summary of the method: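 Bidirectional fitting relative to DMSO gave the endpoint. Underlying data: reporter mRNA from HepG2 cells carrying transiently transfected cis-regulated reporter constructs, harvested 24 h after dosing and analyzed by RT-PCR and capillary electrophoresis.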

[4] = ATG_VDRE_CIS: Attagene CIS-FACTORIAL HepG2 Assay for human Vitamin D Receptor Element (VDRE) (AID 2282968; active = hit-call score of the fitted dose curve at least 0.9, where 1 is the maximum; inactive = score below 0.9); settings: HepG2 VDRE cis-reporter transcription, actives raise or lower the signal
Summary of the method: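 Compounds were applied for 24 h to HepG2 cells transfected with promoter-regulated reporter units. Total RNA was reverse-transcribed, and reporter amplicons were fluorescently labelled and sized by capillary electrophoresis.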

[5] = molecular target: Nuclear receptor subfamily 1 group I member 3 (Homo sapiens) (UniProt Q14994); assay: ATG_CAR_TRANS: Attagene TRANS-FACTORIAL HepG2 Assay for human Constitutive Androstane Receptor (CAR) (AID 2282969); settings: HepG2 Attagene TRANS-FACTORIAL CAR reporter;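 also: activators raise reporter mRNA above DMSO so AC50 marks induction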
Summary of the method: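 Transiently transfected HepG2, multiplex TRANS reporters (CAR-Gal4 chimera driving GAL4-UAS reporter). 24 h dosing. Readout: reporter transcript by RT-PCR + capillary electrophoresis, fluorescence intensity; positive direction vs DMSO.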

[6] = molecular target: Estrogen receptor (Homo sapiens) (UniProt P03372); assay: ATG_ERa_TRANS: Attagene TRANS-FACTORIAL HepG2 Assay for human Estrogen Receptor alpha (ERa) (AID 2282970); settings: HepG2 Attagene TRANS ERa GAL4 reporter, mRNA
Summary of the method: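 Gal4-fusion ERa transactivation, measured as reporter transcript level in transiently transfected HepG2 cells. Exposure 24 h; RT-PCR plus capillary electrophoresis with fluorescence detection.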

[7] = molecular target: X-box-binding protein 1 (Homo sapiens) (UniProt P17861); assay: ATG_Xbp1_CIS: Attagene CIS-FACTORIAL HepG2 Assay for human X-box Binding Protein 1 (XBP1) (AID 2282972; active = hit-call score of the fitted dose curve at least 0.9, where 1 is the maximum; inactive = score below 0.9); settings: HepG2 XBP1 cis-element reporter, Attagene multiplex; actives raise or lower the signal
Summary of the method: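 Human hepatoma HepG2, cis-element reporter system, 24 h treatment; mRNA quantified by RT-PCR/CE fluorescence; fit relative to DMSO.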

[8] = ATG_M_19_TRANS: Attagene TRANS-FACTORIAL HepG2 Assay for M19 Transcription Factor (Internal Marker) (AID 2282974); settings: HepG2 Attagene TRANS-FACTORIAL M19 internal marker reporter
Summary of the method: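 Using RT-PCR and capillary electrophoresis, reporter mRNA from transiently transfected human HepG2 cells was quantified following 24 h exposure; activity was fitted in the positive direction against DMSO.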

[9] = molecular target: Bile acid receptor (Homo sapiens) (UniProt Q96RI1); assay: ATG_FXR_TRANS: Attagene TRANS-FACTORIAL HepG2 Assay for Farnesoid X Receptor (FXR) (AID 2282979); settings: HepG2 Attagene TRANS FXR-GAL4 reporter transcription;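 also: hits raise reporter mRNA above DMSO so AC50 marks FXR activation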
Summary of the method: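 HepG2 cells were transiently transfected with GAL4-UAS reporters driven by chimeric NR-Gal4 proteins and dosed for 24 h. Reporter mRNA was quantified by RT-PCR, fluorescent labelling, HpaI digestion and capillary electrophoresis, with gain of signal scored versus DMSO.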

[10] = molecular target: Hepatocyte nuclear factor 4-alpha (Homo sapiens) (UniProt P41235); assay: ATG_HNF4a_TRANS: Attagene TRANS-FACTORIAL HepG2 Assay for human Hepatocyte Nuclear Factor 4 alpha (HNF4a) (AID 2282982); settings: HepG2 HNF4a transactivation reporter, mRNA readout
Summary of the method: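 Endpoint reflects transcriptional activation of a GAL4-UAS reporter by an HNF4a-GAL4 chimera in transfected HepG2 cells, 24 h post-dosing. Fluorescence from RT-PCR products separated by capillary electrophoresis; DMSO baseline.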

[11] = ATG_M_06_TRANS: Attagene TRANS-FACTORIAL HepG2 Assay for M06 Transcription Factor (Internal Marker) (AID 2282983); settings: HepG2 Attagene TRANS M06 internal marker reporter
Summary of the method: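 mRNA levels of a reporter transcript, quantified as FAM fluorescence on capillary electrophoresis, served as readout. HepG2 cells expressing exogenous GAL4-chimera reporter constructs were exposed for 24 h. Gain of signal over DMSO was evaluated.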

[12] = molecular target: Transcriptional activator Myb (Homo sapiens) (UniProt P10242); assay: ATG_Myb_CIS: Attagene CIS-FACTORIAL HepG2 Assay for human Myeloblastosis (Myb) Proto-Oncogene Transcription Factor (AID 2282986; active = hit-call score of the fitted dose curve at least 0.9, where 1 is the maximum; inactive = score below 0.9); settings: HepG2 Attagene CIS-FACTORIAL Myb reporter transcription; actives raise or lower the signal
Summary of the method: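 In this HepG2 transient-transfection format, cis-regulated reporter mRNA is quantified 24 h post-dosing by RT-PCR with capillary electrophoresis, fitted bidirectionally to DMSO baseline.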

[13] = ATG_GAL4_TRANS: Attagene TRANS-FACTORIAL HepG2 Assay for GAL4 (Internal Marker) (AID 2282976); settings: HepG2 Attagene TRANS GAL4 internal marker reporter
Summary of the method: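 Background-control readout: GAL4-UAS reporter transcript in transiently transfected HepG2 cells after 24 h compound exposure. Measured by RT-PCR, 6-FAM primer extension, HpaI digest and capillary electrophoresis; gain-of-signal fit versus DMSO.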

[14] = molecular target: Glucocorticoid receptor (Homo sapiens) (UniProt P04150); assay: ATG_GR_TRANS: Attagene TRANS-FACTORIAL HepG2 Assay for human Glucocorticoid Receptor (GR) (AID 2282978); settings: HepG2 Attagene TRANS GR reporter, mRNA transcription;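 also: activators score as hits since higher reporter transcript over DMSO is fitted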
Summary of the method: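 Exogenous NR-GAL4 fusion activity was assessed through induced GAL4-UAS reporter transcripts in transfected human HepG2 cells, quantified after 24 h by RT-PCR and fluorescent capillary electrophoresis with DMSO as baseline.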

[15] = molecular target: Oxysterols receptor LXR-beta (Homo sapiens) (UniProt P55055); assay: ATG_LXRb_TRANS: Attagene TRANS-FACTORIAL HepG2 Assay for human Liver X Receptor beta (LXRb) (AID 2282981); settings: HepG2 Attagene TRANS GAL4-LXRb reporter, mRNA
Summary of the method: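 Multiplexed reporter assay, HepG2, 24 h dosing. Fluorescence of labelled RT-PCR products after capillary electrophoresis gives transcript level; positive fitting direction relative to DMSO.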

[16] = ATG_M_32_TRANS: Attagene TRANS-FACTORIAL HepG2 Assay for M32 Transcription Factor (Internal Marker) (AID 2282984); settings: HepG2 Attagene TRANS M32 internal marker reporter
Summary of the method: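 Internal-marker readout from a multiplexed transcription reporter panel. HepG2 cells were transfected with GAL4-UAS reporter units, treated 24 hours, and reporter transcript levels determined by fluorescence after RT-PCR and capillary separation.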

[17] = molecular target: Steroid hormone receptor ERR1 (Homo sapiens) (UniProt P11474); assay: ATG_ERRa_TRANS: Attagene TRANS-FACTORIAL HepG2 Assay for human Estrogen-Related Receptor alpha (ERRa) (AID 2282971); settings: HepG2 Attagene TRANS reporter, ERRa transactivation
Summary of the method: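 HepG2 cells transiently transfected with GAL4-UAS reporter units and chimeric NR-Gal4 constructs; after 24 hour compound incubation, reporter mRNA quantified by RT-PCR, fluorescent labelling and capillary electrophoresis, gain of signal versus DMSO.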

[18] = molecular target: Estrogen-related receptor gamma (Homo sapiens) (UniProt P62508); assay: ATG_ERRg_TRANS: Attagene TRANS-FACTORIAL HepG2 Assay for human Estrogen-Related Receptor gamma (ERRg) (AID 2282977); settings: HepG2 Attagene TRANS reporter, ERRg transactivation;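 also: hits increase reporter signal over DMSO so potencies reflect activators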
Summary of the method: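 Induction of reporter transcripts through a chimeric NR-Gal4 protein is quantified in transfected human HepG2 liver cells after 24 h chemical exposure, using RT-PCR with capillary electrophoresis detection and DMSO as baseline.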

[19] = molecular target: Oxysterols receptor LXR-alpha (Homo sapiens) (UniProt Q13133); assay: ATG_LXRa_TRANS: Attagene TRANS-FACTORIAL HepG2 Assay for human Liver X Receptor alpha (LXRa) (AID 2282980); settings: HepG2 Attagene TRANS reporter, LXRa transactivation
Summary of the method: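 HepG2 cells transiently transfected with GAL4-UAS reporter units for chimeric NR-Gal4 proteins, exposed to chemicals for 24 h. Reporter mRNA quantified by RT-PCR and capillary electrophoresis; gain of signal fitted relative to DMSO.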

[20] = molecular target: Nuclear receptor subfamily 4 group A member 2 (Homo sapiens) (UniProt P43354); assay: ATG_NURR1_TRANS: Attagene TRANS-FACTORIAL HepG2 Assay for human Nuclear Receptor Related Protein 1 (NURR1) (AID 2282985); settings: HepG2 Attagene TRANS reporter, mRNA readout
Summary of the method: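 Endpoint: reporter mRNA increase relative to DMSO. HepG2 cells transfected with reporter units, treated 24 h; RNA processed by RT-PCR, labelling, HpaI digestion and capillary electrophoresis.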

Measured: AC50

Transcriptional activator Myb (Homo sapiens), sequence (P10242 whole entry, looked up): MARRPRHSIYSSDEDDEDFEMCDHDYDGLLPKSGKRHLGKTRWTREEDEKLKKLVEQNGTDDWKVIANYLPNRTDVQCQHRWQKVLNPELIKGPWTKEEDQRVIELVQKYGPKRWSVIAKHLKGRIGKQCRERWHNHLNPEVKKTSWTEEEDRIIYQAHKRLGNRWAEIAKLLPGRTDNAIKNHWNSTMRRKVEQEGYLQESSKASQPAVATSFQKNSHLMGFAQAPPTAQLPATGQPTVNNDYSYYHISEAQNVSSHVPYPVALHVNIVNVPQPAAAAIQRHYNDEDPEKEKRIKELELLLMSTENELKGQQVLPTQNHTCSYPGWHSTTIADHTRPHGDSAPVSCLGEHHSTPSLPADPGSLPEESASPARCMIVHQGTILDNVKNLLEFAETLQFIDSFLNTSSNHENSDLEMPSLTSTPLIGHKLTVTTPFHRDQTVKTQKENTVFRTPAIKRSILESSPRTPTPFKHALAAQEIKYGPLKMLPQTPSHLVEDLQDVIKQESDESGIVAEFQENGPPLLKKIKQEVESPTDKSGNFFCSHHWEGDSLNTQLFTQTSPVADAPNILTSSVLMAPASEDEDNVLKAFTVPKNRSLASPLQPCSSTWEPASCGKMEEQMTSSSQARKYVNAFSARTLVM
Steroid hormone receptor ERR1 (Homo sapiens), sequence (P11474 whole entry, looked up, the tested form may be a part): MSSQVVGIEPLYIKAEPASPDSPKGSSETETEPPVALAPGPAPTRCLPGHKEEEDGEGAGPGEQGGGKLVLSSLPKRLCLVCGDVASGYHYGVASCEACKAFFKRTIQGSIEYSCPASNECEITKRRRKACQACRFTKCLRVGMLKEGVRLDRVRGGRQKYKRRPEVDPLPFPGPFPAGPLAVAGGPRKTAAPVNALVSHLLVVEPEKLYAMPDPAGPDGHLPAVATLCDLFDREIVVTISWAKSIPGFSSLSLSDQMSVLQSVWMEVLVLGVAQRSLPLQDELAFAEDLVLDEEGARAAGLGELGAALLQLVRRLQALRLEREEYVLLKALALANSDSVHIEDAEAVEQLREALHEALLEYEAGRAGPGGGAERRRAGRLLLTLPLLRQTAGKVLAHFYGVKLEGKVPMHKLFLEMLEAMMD
Oxysterols receptor LXR-alpha (Homo sapiens), sequence (Q13133 whole entry, looked up, the tested form may be a part): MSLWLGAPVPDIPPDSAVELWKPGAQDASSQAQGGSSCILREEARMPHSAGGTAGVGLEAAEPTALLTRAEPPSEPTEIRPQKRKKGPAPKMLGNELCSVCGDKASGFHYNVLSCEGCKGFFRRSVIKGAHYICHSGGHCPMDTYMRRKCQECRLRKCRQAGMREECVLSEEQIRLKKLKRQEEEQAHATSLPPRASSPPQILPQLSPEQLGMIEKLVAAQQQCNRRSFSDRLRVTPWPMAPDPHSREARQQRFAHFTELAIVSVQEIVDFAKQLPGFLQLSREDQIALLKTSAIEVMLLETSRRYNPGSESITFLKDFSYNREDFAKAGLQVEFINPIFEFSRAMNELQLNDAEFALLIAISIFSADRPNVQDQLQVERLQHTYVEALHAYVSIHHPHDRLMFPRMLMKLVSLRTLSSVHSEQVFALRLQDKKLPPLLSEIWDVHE
Estrogen receptor (Homo sapiens), sequence (P03372 whole entry, looked up, the tested form may be a part): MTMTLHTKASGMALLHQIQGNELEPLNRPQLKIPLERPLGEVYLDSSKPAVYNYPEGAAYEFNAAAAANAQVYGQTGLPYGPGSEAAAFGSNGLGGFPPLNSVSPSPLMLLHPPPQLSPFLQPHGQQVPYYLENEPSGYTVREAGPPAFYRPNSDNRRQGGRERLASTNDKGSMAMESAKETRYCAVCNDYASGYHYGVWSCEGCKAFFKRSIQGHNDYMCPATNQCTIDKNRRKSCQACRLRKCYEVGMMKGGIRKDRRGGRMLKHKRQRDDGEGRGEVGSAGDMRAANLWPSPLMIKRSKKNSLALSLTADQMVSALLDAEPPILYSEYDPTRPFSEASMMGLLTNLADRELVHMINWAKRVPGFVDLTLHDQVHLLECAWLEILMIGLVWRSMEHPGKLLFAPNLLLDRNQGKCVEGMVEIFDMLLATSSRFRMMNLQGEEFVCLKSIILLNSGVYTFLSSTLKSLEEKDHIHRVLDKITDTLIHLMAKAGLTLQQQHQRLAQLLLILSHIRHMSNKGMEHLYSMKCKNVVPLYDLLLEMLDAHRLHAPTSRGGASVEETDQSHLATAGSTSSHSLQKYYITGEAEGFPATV
Glucocorticoid receptor (Homo sapiens), sequence (P04150 whole entry, looked up, the tested form may be a part): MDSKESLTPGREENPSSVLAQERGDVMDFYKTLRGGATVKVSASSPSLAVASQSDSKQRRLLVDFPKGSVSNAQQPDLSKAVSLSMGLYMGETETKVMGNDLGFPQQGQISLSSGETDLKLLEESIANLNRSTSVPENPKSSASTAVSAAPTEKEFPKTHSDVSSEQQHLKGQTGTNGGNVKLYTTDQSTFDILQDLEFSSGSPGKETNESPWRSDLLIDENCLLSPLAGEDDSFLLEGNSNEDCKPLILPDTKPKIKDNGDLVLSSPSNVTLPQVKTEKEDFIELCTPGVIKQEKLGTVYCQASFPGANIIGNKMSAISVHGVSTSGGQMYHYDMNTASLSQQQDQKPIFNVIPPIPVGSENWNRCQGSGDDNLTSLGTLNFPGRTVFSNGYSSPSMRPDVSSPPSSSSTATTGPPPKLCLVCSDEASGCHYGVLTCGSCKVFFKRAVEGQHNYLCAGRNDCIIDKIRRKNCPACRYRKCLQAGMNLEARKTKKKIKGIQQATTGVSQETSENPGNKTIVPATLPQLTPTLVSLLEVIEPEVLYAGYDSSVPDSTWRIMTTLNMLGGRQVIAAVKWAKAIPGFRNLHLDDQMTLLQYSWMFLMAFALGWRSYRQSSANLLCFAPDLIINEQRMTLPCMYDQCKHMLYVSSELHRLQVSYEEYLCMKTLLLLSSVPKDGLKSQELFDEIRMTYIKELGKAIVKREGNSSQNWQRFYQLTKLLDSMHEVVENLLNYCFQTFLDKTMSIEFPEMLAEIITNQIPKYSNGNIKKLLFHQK
Nuclear receptor subfamily 4 group A member 2 (Homo sapiens), sequence (P43354 whole entry, looked up): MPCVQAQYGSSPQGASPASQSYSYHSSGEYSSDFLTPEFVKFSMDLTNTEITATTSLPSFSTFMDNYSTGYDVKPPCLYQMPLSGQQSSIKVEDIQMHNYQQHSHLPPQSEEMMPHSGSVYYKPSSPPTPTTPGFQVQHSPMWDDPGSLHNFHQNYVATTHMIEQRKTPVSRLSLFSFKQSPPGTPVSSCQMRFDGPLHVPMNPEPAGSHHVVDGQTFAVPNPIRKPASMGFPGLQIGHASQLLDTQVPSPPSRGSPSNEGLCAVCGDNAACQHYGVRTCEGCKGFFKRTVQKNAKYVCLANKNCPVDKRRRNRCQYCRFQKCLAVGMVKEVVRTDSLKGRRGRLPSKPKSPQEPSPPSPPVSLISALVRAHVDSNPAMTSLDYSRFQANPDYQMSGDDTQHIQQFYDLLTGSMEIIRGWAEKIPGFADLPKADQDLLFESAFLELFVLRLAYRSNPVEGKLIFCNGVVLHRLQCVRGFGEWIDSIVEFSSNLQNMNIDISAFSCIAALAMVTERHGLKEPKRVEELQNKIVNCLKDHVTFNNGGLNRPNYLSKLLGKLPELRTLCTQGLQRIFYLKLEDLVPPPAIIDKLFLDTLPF
X-box-binding protein 1 (Homo sapiens), sequence (P17861 whole entry, looked up): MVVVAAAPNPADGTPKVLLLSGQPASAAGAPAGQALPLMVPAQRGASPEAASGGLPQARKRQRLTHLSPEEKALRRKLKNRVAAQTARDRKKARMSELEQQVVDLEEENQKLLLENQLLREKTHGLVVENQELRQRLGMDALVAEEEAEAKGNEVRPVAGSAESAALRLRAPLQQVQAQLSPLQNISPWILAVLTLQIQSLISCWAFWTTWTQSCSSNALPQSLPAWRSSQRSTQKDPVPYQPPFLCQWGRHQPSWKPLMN
Nuclear receptor subfamily 1 group I member 3 (Homo sapiens), sequence (Q14994 whole entry, looked up, the tested form may be a part): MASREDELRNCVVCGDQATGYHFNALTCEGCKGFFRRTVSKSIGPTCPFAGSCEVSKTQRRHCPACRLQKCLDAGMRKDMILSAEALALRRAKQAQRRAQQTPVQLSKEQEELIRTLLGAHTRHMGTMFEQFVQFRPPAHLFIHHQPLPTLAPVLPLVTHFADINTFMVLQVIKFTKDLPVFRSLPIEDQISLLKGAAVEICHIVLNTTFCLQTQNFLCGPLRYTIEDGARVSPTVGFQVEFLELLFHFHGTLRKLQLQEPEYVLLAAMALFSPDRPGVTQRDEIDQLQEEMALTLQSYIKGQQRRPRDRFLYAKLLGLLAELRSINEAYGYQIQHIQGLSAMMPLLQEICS
Hepatocyte nuclear factor 4-alpha (Homo sapiens), sequence (P41235 whole entry, looked up, the tested form may be a part): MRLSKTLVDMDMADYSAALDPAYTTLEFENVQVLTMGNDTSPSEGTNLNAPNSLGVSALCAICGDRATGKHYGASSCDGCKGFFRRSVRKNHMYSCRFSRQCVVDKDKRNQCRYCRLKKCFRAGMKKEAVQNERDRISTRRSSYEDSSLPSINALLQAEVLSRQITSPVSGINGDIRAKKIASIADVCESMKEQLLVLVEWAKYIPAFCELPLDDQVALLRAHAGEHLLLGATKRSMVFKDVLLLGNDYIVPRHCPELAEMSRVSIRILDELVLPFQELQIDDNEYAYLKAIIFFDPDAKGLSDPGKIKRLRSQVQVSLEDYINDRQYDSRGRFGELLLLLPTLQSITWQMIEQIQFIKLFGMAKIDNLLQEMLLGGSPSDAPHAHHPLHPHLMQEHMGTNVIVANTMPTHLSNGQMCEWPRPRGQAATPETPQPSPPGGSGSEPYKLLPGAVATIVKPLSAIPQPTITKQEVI

Cc1ccccc1S
active: [1] 55.9 µM | [7] 75.5 µM
inactive: [2] | [3] | [4] | [5] | [6] | [8] | [9] | [10] | [11] | [12]

CC(=O)c1ccc(C)cc1
not listed: [8] | [9] | [17] | [18] | [19] | [20]
inactive: all other assays above

O=C(O)c1cc2ccccc2cc1O
not listed: [8] | [9] | [11] | [13] | [14]
inactive: all other assays above

CCC(CC)CO
not listed: [9] | [11] | [14] | [15] | [17] | [18] | [19] | [20]
inactive: all other assays above

C#C[C@]1(O)CC[C@H]2[C@@H]3CCc4cc(O)ccc4[C@H]3CC[C@@]21C
active: [1] 19.2 µM and 19.8 µM | [2] 152 µM and 78.2 µM | [3] 100 µM | [7] 59.6 µM [middle of 4 runs] | [12] 156 µM and 172 µM
inactive: [1] | [2] | [3] | [7] | [8] | [13] | [14] | [19] | [15] | [10] | [11] | [16] | [20] | [12]

CC(=O)OCC=C(C)CCC=C(C)CCC=C(C)C
inactive: [3] | [4] | [5] | [17] | [19] | [15] | [20] | [12]
active: [1] 148 µM | [2] 100 µM | [6] 9.02 µM | [7] 151 µM

CCC(C)C1CCCCC1=O (centres undefined)
not listed: [5] | [9] | [10] | [11] | [13] | [14] | [15] | [18]
inactive: all other assays above

NC(=O)c1c(Cl)cccc1Cl
inactive: [1] | [2] | [3] | [4] | [6] | [17] | [7] | [9] | [10] | [11] | [12]

C=CC(C)CCCC(C)(C)O (centres undefined)
inactive: [1] | [2] | [3] | [4] | [5] | [7] | [10] | [11] | [12]

CCCCCCCCCCCCN1CCOCC1
active: [4] 60.6 µM | [7] 46.9 µM
not listed: [5] | [8] | [9] | [10] | [16] | [18] | [20]
inactive: all other assays above
